Results on 40 compounds are retold here after PubChem BioAssay (NCATS).

Records with an inconclusive call do not appear. A call without a number means that no potency is given here. Calls of active or inactive are those of the source. Calls follow the shape of the dose curve; as a rule, active = well fitted inhibition curve with a large enough effect; inconclusive = small, poorly fitted or top-dose-only effect; inactive = no such curve, though single readings can be large or run the other way.
Potency is read from the fitted curve at half-maximal effect.

The assay addresses Retinaldehyde dehydrogenase 3 (Homo sapiens) (UniProt P47895). Put plainly: qHTS for Inhibitors of the Aldehyde Dehydrogenase Family (ALDH1A3) Confirmatory screens (AID 2061311). Also: nearly all actives have a fitted effect of over 60% in size. As to conditions: ALDH inhibition qHTS; series mostly up to 46 µM.
On to `O=C(CSc1nc2c(cnn2-c2ccc(F)cc2)c(=O)[nH]1)Nc1ccc(Br)cc1`, for which the Potency result is “inactive”.
With `O=C(CSc1nc(-c2ccco2)nc2cc(=O)[nH]n12)Nc1ccccc1Cl`, the Potency result was “inactive”.
Next, `O=C1Cc2cc(S(=O)(=O)N3CCN(c4ccccc4)CC3)ccc2N1`: “inactive”; `O=c1c2cnn(-c3ccc(Cl)cc3)c2ncn1Cc1cccc(C(F)(F)F)c1`: “inactive”; `COc1ccc(OC)c(-c2cc(-c3cccs3)nc3c(C)noc23)c1`: 12.6 µM (active).
Then `Fc1cccc(Cc2noc(-c3nc(-c4ccccc4)no3)n2)c1`, with “inactive”; and `CCOc1ccc(NC(=O)N2CCC(CC(=O)NCc3ccccc3)C2)cc1` (stereo not given), with “inactive”; and `Cn1ccc(Nc2ccc3nnc(-c4ccccn4)n3n2)n1`, with “inactive”.
Then `CNCc1ccc(N2CCCC2)cc1`, with “inactive”.
`O=S(=O)(Nc1nc2ccccc2s1)c1ccc(NCc2ccc(Br)cc2O)cc1`: the Potency is 14.2 µM (active).
On to `Cc1ccc(NC(=O)CSc2nc3ncccc3[nH]2)cc1F`, for which the Potency result was “inactive”.
For `Cc1ccc(Oc2nc3c(c(=O)n(Cc4ccccc4Cl)c(=O)n3C)n2C)cc1C`, the Potency entry was “inactive”.
Then `CCc1nn(-c2ccc(OC)cc2)c(Oc2ccccc2F)c1CCC(=O)NC(C)C`, with “inactive”.
Next, `COc1cccc(CCC(=O)NCc2nnc3c(-c4nc(C)no4)cccn23)c1`: “inactive”; `COc1ccc(NC(=O)N2CCC(CC(=O)NCc3ccccc3)C2)cc1OC` (stereo not given): “inactive”; `COc1ccccc1-c1ccc2ncc(Nc3cccc(O)c3)n2n1`: “inactive”.
Then `Fc1cccc(Cc2noc(-c3nc(-c4ccc5c(c4)OCO5)no3)n2)c1`, with “inactive”; and `CC(=O)Nc1ccc(CN2CCCC(N3CCN(c4ccccc4)CC3)C2)cc1` (stereo not given), with “inactive”; and `CCOc1ccc(NC(=O)C(=O)NCCc2ccccc2)cc1`, with “inactive”.
For the compound `Cc1nonc1OCCn1cc(-c2ccc(CO)o2)nn1`, the Potency result was “inactive”.
Then `Cc1cc2nc3n(c(=O)c2n1CC(=O)Nc1ccc(Br)cc1F)CCC3`, with “inactive”; and `COc1ccc(C(=O)NCc2nnc3ccc(-c4ccccc4)nn23)c(C)c1`, with “inactive”; and `O=C(Cn1cnc2onc(-c3ccc(Cl)cc3)c2c1=O)Nc1ccc(F)cc1`, with “inactive”.
Next, `Cc1ccc(C(=O)c2cn(Cc3cccc(F)c3)c3nc(C)ccc3c2=O)cc1`: “inactive”; `CCOc1ccc(CCNC(=O)c2cc3sccc3n2CC)cc1OCC`: “inactive”; `O=C(Nc1ccc(Oc2ccccc2)cc1)c1ccc(F)c(S(=O)(=O)N2CCN(c3cccc(Cl)c3)CC2)c1`: “inactive”.
Regarding `O=C(Nc1ccc([C@@H](O)[C@H]2COCC(=O)N2CCCc2ccccc2)cc1)C1CCC1`, the Potency entry is “inactive”.
Then `O=[S+]([O-])(c1ccccc1)c1nnn2c1nc(N1CCC(F)CC1)c1ccccc12`, with “inactive”; and `O=C(CC1CCOCC1)NCc1ccc(N2CCOCC2)cc1`, with “inactive”.
Then `O=C(O)c1ccc(Cn2c(SCc3ccc(F)cc3)nc3ccncc32)cc1`, with “inactive”; and `Cc1noc(C)c1-c1cnc(Nc2ccc(F)c(Cl)c2)c2c1CCO2`, with 31.6 µM (active); and `CCc1cccc(C)c1NC(=O)CSc1nc2ccncc2[nH]1`, with “inactive”.
Turning to `O=C(CCS(=O)(=O)c1cccc2nonc12)Nc1ccc(F)cc1F`, the Potency result is “inactive”.
Then `N#Cc1cccc(C(=O)Nc2ccc([C@H]3OCC(=O)N(C4CCOCC4)[C@@H]3CO)cc2)c1`, with “inactive”; and `O=C(CSc1nc2ncccc2[nH]1)Nc1cc(F)ccc1F`, with “inactive”.
Next, `Cc1ccc([S+](=O)([O-])c2nnn3c2nc(N2CCC(F)CC2)c2ccccc23)cc1`: “inactive”; `COc1ccc(CC(=O)Nc2ccc([C@H]3OCC(=O)N(Cc4ccccc4)[C@@H]3CO)cc2)cc1`: “inactive”.
`O=S(=O)(c1ccccc1)c1nnn2c1nc(NC1CCCC1)c1ccccc12`: the Potency entry is “inactive”.
Then `c1cnc(-c2noc(-c3nc(-c4ccc5c(c4)OCO5)no3)n2)cn1`, with “inactive”.
Next, `O=C(Nc1ccc([C@@H](O)[C@H]2COCC(=O)N2CCCc2ccccc2)cc1)c1ccco1`: “inactive”.
